The list is not random: actives were taken first. Their share in the collection is about 2.1%.
IEC-6 cytotox – cytotoxicity in IEC-6 intestinal epithelial cells, primary screen, cytotoxicity control for KLF5 inhibitor project, cell-based, luminescence; IEC-6 cytotoxicity, luminescence viability; inhibition, % at 5 µM; 0.78% of 290,000 active; AID 1825, 2009; in the data active means inhibition above about 22%
Ba/F3 V617F tox – reduced viability of JAK2V617F-dependent Ba/F3 cells, primary screen, JAK2V617F inhibitor project, cell-based, Ba/F3 EpoR-JAK2V617F, luminescence. AID 1446, 2008. inhibition, % at 5.6 µM. ATP luminescence. 1.1% of 220,000 active;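 active means inhibition above the campaign mean plus 3 SD over all tested compounds, cut at about 24% in these data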;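 further: cytokine-independent growth of Ba/F3 cells driven by EpoR plus mutant JAK2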
APP 5UTR inh – inhibitors of APP translation via 5'UTR reporter, primary screen, APP 5'UTR luciferase, SH-SY5Y cells; inhibition, % at 2 µM; 0.82% of 190,000 active; SH-SY5Y APP 5'UTR-luciferase reporter, luminescence; AID 1285, 2008;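 active means inhibition above a set limit, derived from the sample mean plus 3 SD, cut at about 45% in these data; inconclusive means one replicate passes the limit while the other fails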
KLF5 inh – KLF5 expression inhibitors, primary screen, DLD-1 cells, luminescence; DLD-1 KLF5 promoter-luciferase reporter; AID 1700, 2009; 0.23% of 290,000 active; inhibition, % at 5 µM;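 active means inhibition above a per-plate limit of that plate's mean compound inhibition plus 3 SD, cut at about 60% in these data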;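 further: higher means less KLF5 promoter-driven luciferase light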
BaF3 parental – parental Ba/F3 cell viability inhibition, counter-screen for JAK2V617F inhibitor project, murine pro-B, CellTiter-Glo luminescence. CellTiter-Glo ATP luminescence. inhibition, % at 5.6 µM. 1.1% of 220,000 active;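 active means inhibition above a per-campaign cutoff, the mean inhibition of all tested compounds plus 3 SD, cut at about 27% in these data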
aSyn UTR inh – MLPCN primary screen, SNCA 5' untranslated region | 0.82% of 300,000 active | alpha-synuclein 5'UTR reporter, inhibitor activity | AID 1813, 2009 | inhibition, % (tested at 7.5 µM); in the data active means inhibition above about 60%; inconclusive means no clear call, values can overlap the other calls;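 further: H4 neuroglioblastoma cells stably carrying SNCA 5'UTR luciferase fusion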
Each line names hits and unclear results; the compound was inactive in the other large screens.

Brc1ccc(N/N=C(/N=Nc2nn[nH]n2)c2ccccc2)cc1	APP 5UTR inh 58.5, aSyn UTR inh 97.5
COc1ccc(CCCc2nnc(SCC(=O)NN)o2)c(C)c1	none (no result: Ba/F3 V617F tox, APP 5UTR inh, BaF3 parental)
COc1ccc(OC)c(S(=O)(=O)N2CCC(NC(=O)c3ccccc3)CC2)c1	none (no result: Ba/F3 V617F tox, APP 5UTR inh, BaF3 parental)
Cc1ccc(C(=O)NCCc2cccs2)cc1	aSyn UTR inh 73
COc1ccccc1-c1ccc(SCc2cccc(C)c2)nn1	Ba/F3 V617F tox 61.0, BaF3 parental 66.2
CN1C/C(=C/c2cccnc2)C(=O)/C(=C/c2cccnc2)C1	APP 5UTR inh 89 (no result: aSyn UTR inh)
O=C1NC2(CCCC2)C(=O)N1CC(=O)N(Cc1ccccc1)c1ccccc1	none (no result: IEC-6 cytotox, Ba/F3 V617F tox, APP 5UTR inh, KLF5 inh, BaF3 parental)
O=C(NCCCSc1ccccc1)c1cc(Cl)ccc1O	none (no result: Ba/F3 V617F tox, APP 5UTR inh, BaF3 parental)
COC(=O)C1(C)CCC(C(=O)Nc2ccccc2)C1(C)C (configuration not stated)	aSyn UTR inh 62 (no result: IEC-6 cytotox, Ba/F3 V617F tox, APP 5UTR inh, KLF5 inh, BaF3 parental)
COc1ccc(NC(=O)C23CC4CC(C2)CC(n2cnc(Br)n2)(C4)C3)cc1Cl	APP 5UTR inh 47
Cc1cc(C)c(S(=O)(=O)NCc2ccccn2)c(C)c1	none (no result: Ba/F3 V617F tox, APP 5UTR inh, BaF3 parental)
CCCCOc1ccc(C(=O)NCc2ccccn2)cc1	APP 5UTR inh 48
CCOc1cc(Br)c(CN2C(=O)NC3(CCCCCC3)C2=O)cc1OCC	none (no result: Ba/F3 V617F tox, APP 5UTR inh, BaF3 parental)
CC(=O)c1cccc(NC(=O)CSc2nnc(C(C)N(C)C)n2Cc2ccccc2)c1 (configuration not stated)	none (no result: Ba/F3 V617F tox, APP 5UTR inh, BaF3 parental)
CCN=C1S/C(=C\c2ccc(O)c(OCC)c2)C(=O)N1CC	aSyn UTR inh 68
CC(=O)Nc1ccc(-c2ccc(NC(C)=O)cc2)cc1	none
O=C(O)c1ccc2c(c1)-c1cc(C(=O)O)ccc1S2(=O)=O	none (no result: Ba/F3 V617F tox, APP 5UTR inh, BaF3 parental)
O=C(N/N=C/c1cccc(O)c1)c1ccc2c(c1)OCCO2	none (no result: Ba/F3 V617F tox, APP 5UTR inh, BaF3 parental)
Cc1nn(C)cc1S(=O)(=O)N1CCCCC1C (configuration not stated)	none (no result: Ba/F3 V617F tox, APP 5UTR inh, BaF3 parental)
Cc1ccc(N2C(=O)c3ccccc3C2O)nc1 (configuration not stated)	aSyn UTR inh 73
COc1cc2c(cc1OC)-c1cc3ccc4c(c3c[n+]1CC2)OCO4	Ba/F3 V617F tox 49.4, BaF3 parental 57.4
NC(=O)CCCn1c(C(=O)c2ccc(Cl)cc2)c2ccc([N+](=O)[O-])cc2[n+]1[O-]	none (no result: IEC-6 cytotox, Ba/F3 V617F tox, APP 5UTR inh, KLF5 inh, BaF3 parental)
O=c1c2ccc([N+](=O)[O-])c3cccc(c32)c2nc3ccccc3n12	aSyn UTR inh 79
O=C(CSc1nnc(COc2cccc3cccnc23)o1)N1CCc2ccccc21	BaF3 parental 94
COc1ccc(-n2nnnc2S(=O)(=O)Cc2ccc(C(=O)O)cc2)cc1	none
Cc1cc(C)c2nc(NNC(=O)c3ccc(S(=O)(=O)N4CCCC(C)C4)cc3)sc2c1 (configuration not stated)	aSyn UTR inh 73
CC1(C(=O)NNC(=O)c2ccc(=O)oc2)CC1Br (configuration not stated)	BaF3 parental 28 (no result: APP 5UTR inh)
COC(=O)c1cc(Br)ccc1NC(=O)Nc1ccc(C)cc1	BaF3 parental 34
COc1ccc(-c2nc3ccccc3n2Cc2ccc(C)cc2)cc1	none
Cc1ccc2c(C)nc(NC3=NCN(C(C)C)CN3)nc2c1	BaF3 parental 31 (no result: aSyn UTR inh)
Cc1cc(NS(=O)(=O)c2ccc(NC(=O)CCCOc3cccc(C)c3C)cc2)no1	none (no result: Ba/F3 V617F tox, APP 5UTR inh, BaF3 parental)
COc1ccc(CCNC(=O)CCc2ccc(S(=O)(=O)NC(C)C)cc2)cc1	none
CCOC(=O)c1ccccc1NC(=O)CN(c1ccc(OCC)cc1)S(C)(=O)=O	Ba/F3 V617F tox 27, APP 5UTR inh 52, BaF3 parental 37
CCOC(=O)CCS(=O)(=O)c1nc(-c2ccccc2)cc(C(F)(F)F)n1	Ba/F3 V617F tox 39.2
CC(C)CCOC(=O)C[N+](C)(C)CCOC1CC2CCC1(C)C2(C)C (configuration not stated)	Ba/F3 V617F tox 90, BaF3 parental 76
CCC(C)Nc1nc(N)c([N+](=O)[O-])c(NC2CCCCC2)n1 (configuration not stated)	aSyn UTR inh 102 (no result: Ba/F3 V617F tox, APP 5UTR inh, BaF3 parental)
CCc1ccc(-c2cc(C(=O)Nn3cnnc3)c3ccccc3n2)cc1	aSyn UTR inh 74
Cn1cc(CN2C[C@H]3CC[C@H]2C3)c(-c2ccccc2F)n1	Ba/F3 V617F tox 55, BaF3 parental 31
COc1ccccc1CNC(=O)c1ccccc1NC(=O)C1=C(C)OCCS1	none (no result: Ba/F3 V617F tox, APP 5UTR inh, BaF3 parental)

Compound activity as filed in PubChem.
